Compound activity from PubChem BioAssay.
Pf growth 96h: inhibits malaria parasite growth, 96 h; P. falciparum luciferase reporter growth, 96 h; 320,000 tested, 6.9% active; AID 504834; Potency, µM (top dose mostly 28.7 µM), usual class: inhibitors
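Plates of compound plus infected erythrocytes (2% hematocrit, 0.05% parasitemia final) incubate 96 hours, 37 C, 5% CO2. Detection reagent added; reduced luminescence from the parasites' luciferase reporter flags inhibition.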
Cycloheximide cs: counter-screen for Shiga toxin inhibitors: cycloheximide protein synthesis inhibition; AID 2314; 300,000 tested, 12% active; max response, %; cell reporter, cycloheximide protein synthesis inhibition counterscreen; in the data active = max response mostly above about 13%, no sharp cut-off; inactive = mostly below about 14%; also: read at 38.3 µM for the half of the compounds with a filed dose
Shiga toxin inh: Shiga toxin inhibition; Vero cells, Shiga toxin protein synthesis inhibition reporter; inhibition, % at 38.7 µM; 290,000 tested, 9.2% active; AID 2315; in the data active = inhibition mostly above about 28%, no sharp cut-off; inactive = mostly below about 43%
HCMV antiviral: human cytomegalovirus inhibition. HFF cells, HCMV-luciferase reporter, 72 h; active compounds read low. activity change, negative = inhibition, % at 57.5 µM. 410,000 tested, 4.5% active; in the data active = activity change below about -60%; inconclusive = no clear call, values can overlap the other calls; inactive = above about -39%
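Cell-based, HFFs, 1000 cells/well, 16 h 37C; cpds in DMSO + HCMV-luc, MOI 1 PFU/cell; 72 h 37C; OneGlo luminescence after 5 min RT; norm. to buffer vs Salinomycin 10uM.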
Pf growth 48h: P. falciparum growth inhibition at 48 hours (one generation); AID 504832; P. falciparum luciferase growth in erythrocytes, 48 h; 310,000 tested, 5.9% active; Potency, µM (top dose mostly 28.7 µM), usual class: inhibitors
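Read-out is firefly luciferase luminescence from an integrated reporter in P. falciparum, so falling signal marks reduced parasite growth. Infected erythrocytes were at 2% hematocrit and 0.1% parasitemia (final) in Albumax-supplemented RPMI 1640.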
Of the large screens only hits and unclear results are named; the others gave an inactive call. Only some compounds are listed: those with a hit (about 20% of all), similar ones and a draw of the others. Unless noted, calls follow the shape of the dose curve; as a rule, active = well fitted inhibition curve with a large enough effect; inconclusive = small, poorly fitted or top-dose-only effect, or another doubt; inactive = no such curve, though single readings can be large or run the other way.

COc1ccc(S(=O)(=O)NCc2ccccn2)cc1C	none (no result: Pf growth 96h, Cycloheximide cs, Shiga toxin inh, Pf growth 48h)
COc1ccc([C@H]2C[C@H](n3cc(-c4ccc(F)cc4)nn3)[C@@H](O)CN2Cc2cccs2)cc1	none (no result: Pf growth 96h, Cycloheximide cs, Shiga toxin inh, Pf growth 48h)
Cc1cc(N)ccc1N=Nc1c(C)n(C)n(-c2ccccc2)c1=O	Cycloheximide cs 31
CN(c1ccccc1)S(=O)(=O)c1cccc2ccccc12	HCMV antiviral inconclusive (no result: Shiga toxin inh)
CN1CCc2nc(NC(=O)c3cccc(OC(F)F)c3)sc2C1	Pf growth 96h inconclusive, Cycloheximide cs 27 (no result: Pf growth 48h)
CCCn1c(SCC(=O)N2c3ccccc3CCc3ccccc32)nc2c1c(=O)n(C)c(=O)n2C	Pf growth 48h 15µM
CCc1cc(=O)oc2c(C)c3c(cc12)CN(CCc1ccccc1)CO3	none (no result: Pf growth 96h, Cycloheximide cs, Shiga toxin inh, Pf growth 48h)
Cn1cc(CNC(=O)C23CC4CC(CC(C4)C2)C3)cn1	Pf growth 96h inconclusive, Pf growth 48h inconclusive
COC(=O)c1sc(-c2ccc(C(C)(C)C)cc2)cc1NC(=O)CCC(=O)O	Cycloheximide cs 27, Shiga toxin inh 64
COc1cc(CC(=O)Nc2cc(S(C)(=O)=O)ccc2Cl)cc(OC)c1OC	none
Cc1ccc(-c2csc3nc[nH]c(=S)c23)cc1C	Pf growth 96h 10µM, HCMV antiviral inconclusive, Pf growth 48h inconclusive
O=C(c1ccc(=O)[nH]c1)N1CCN(S(=O)(=O)c2ccc(Cl)cc2)CC1	none
COc1ccc(C2CC(=O)Oc3c(C(CCN4CCCCC4)c4ccc(N(C)C)cc4)c(OC)cc(OC)c32)cc1 (centres undefined)	Pf growth 96h 9.3µM, HCMV antiviral -60, Pf growth 48h inconclusive
Cc1ccc(-c2cc(C(=O)NCc3ccc4c(c3)OCO4)no2)cc1	none
O=C(CSc1ccc2c(c1)OCCO2)N1CCN(c2ccccc2O)CC1	Pf growth 96h 7.4µM, Pf growth 48h inconclusive (no result: Cycloheximide cs, Shiga toxin inh)
Cc1ccccc1-n1c(SCc2csc(Nc3ccccc3)n2)nnc1-c1cccnc1	Pf growth 96h 9.3µM, Pf growth 48h inconclusive
CCOc1cnc(C(=O)NNC(=O)C(Br)C(C)C)o1 (centres undefined)	none
Cc1nc2ccccc2cc1C(=O)Nc1ccccc1Cl	none
O=C(CSCc1ccc(F)cc1)Nc1ccccc1C(=O)N1CCOCC1	none
COc1ccc(/C=C/C(=O)NC2=NCCS2)cc1OC	Cycloheximide cs 38, Shiga toxin inh 70
O=C(NCCc1ccc(Cl)cc1)C1CC(=O)N(CCc2ccccc2)C1 (centres undefined)	Pf growth 96h 4.15µM
Cc1ccc(Cl)cc1N1CCN(C(=O)C2CCCN(S(=O)(=O)c3cnc[nH]3)C2)CC1 (centres undefined)	Pf growth 96h inconclusive, Pf growth 48h inconclusive
Cc1nonc1OCC(C)(COc1nonc1C)NC(=O)c1ccccc1	Pf growth 96h inconclusive, Pf growth 48h inconclusive
COc1ccc(/C=N/Nc2nnc(-c3ncc[nH]3)c3ccccc23)cc1	Cycloheximide cs 25, Shiga toxin inh 78 (no result: HCMV antiviral)
COc1ccc(NS(=O)(=O)c2ccc3oc(SCc4ccc(F)cc4)nc3c2)cc1	Pf growth 96h inconclusive, HCMV antiviral -61.0
Cc1ccc(CN2CCN(C)CC2)c(C)c1	Pf growth 96h 2.9µM
O=C(OCC(=O)N1CCCC1)c1cnc(Cl)c(Cl)c1	none (no result: Pf growth 96h, Cycloheximide cs, Shiga toxin inh, Pf growth 48h)
O=C(Cn1nc(-c2ccc(Cl)cc2)ccc1=O)NCc1ccc2c(c1)OCO2	none (no result: Pf growth 48h)
Cc1cc(C)cc(NS(=O)(=O)c2ccc3[nH]cc(C(=O)NCCc4ccccc4)c(=O)c3c2)c1	none (no result: Pf growth 96h, Cycloheximide cs, Shiga toxin inh, Pf growth 48h)
CCN(CC(=O)Nc1c(F)cccc1F)C(=O)c1cc([N+](=O)[O-])ccc1N1CCOCC1	none (no result: Cycloheximide cs, Shiga toxin inh)
Oc1ccc(C[C@H]2CN([C@@H](Cc3cccc(O)c3)CN3CCC[C@@H]3CN3C(=S)NC[C@@H]3Cc3ccccc3)C(=S)N2CC2CCCCC2)cc1	HCMV antiviral -72 (no result: Pf growth 96h, Cycloheximide cs, Shiga toxin inh, Pf growth 48h)
CCN(c1ccccc1)S(=O)(=O)c1cccc(C(=O)Nc2ccc(C)cn2)c1	Pf growth 96h 9.3µM, Pf growth 48h 8.3µM (no result: HCMV antiviral)
O=C(O)CCN1C(=O)C2CCCCC2C1=O (centres undefined)	Pf growth 96h 0.738µM (no result: Pf growth 48h)
CN(C)c1ccc(C(=O)OCC(=O)Nc2ccc(N3CCOCC3)cc2)cc1	HCMV antiviral inconclusive, Pf growth 48h inconclusive
CN(C)Cc1cc(C(F)(F)F)ccc1C(O)(c1ccccc1)c1ccccc1	none (no result: Pf growth 96h, Cycloheximide cs, Shiga toxin inh, Pf growth 48h)
